FID counter – counter-screen for HCV NS3 helicase inhibitors: DNA intercalator displacement. DNA fluorescent intercalator displacement, fluorescence. inhibition, % at 7.9 µM. 290,000 tested, 0.17% active. AID 1845; in the data active means inhibition above about 37%;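 further: 0% = vehicle and 100% = reference compound; higher means more ethidium bromide displaced from hairpin DNA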
MEKK2 WT-MEK5 – raises or lowers MEK5 binding to wildtype human MEKK2 PB1 domain; binding response (% of control), % at 10 µM; 290,000 tested, 1.1% active; Q9Y2U5; AID 1531; bead flow cytometry, Alexa488-MEK5 binding to MEKK2 WT; actives lie on both sides; in the data active means binding response below about 67% or above about 130%
dFosB act – mouse delta FosB homodimer activation. purified delta FosB, TAMRA-CDK5 oligo fluorescence polarization; percent of positive-control signal above neutral wells. 340,000 tested, 0.99% active. P13346. AID 493131. activation, % at 25 µM;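 active means mean activation above about 17%, with every replicate also reaching it, limit read from the data, passing the limit was not always enough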
MEKK3 PB1 HTS – raises or lowers MEK5 binding to the human MEKK3 PB1 domain; binding response (% of control), % at 10 µM; 290,000 tested, 1.4% active; AID 1529; Q99759; bead-based flow cytometry, Alexa488-MEK5 binding to MEKK3; actives lie on both sides; 0 = blocked by unlabeled MEK5, 100 = vehicle;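 active means binding response more than 3 SD above or below the average of its plate-row segment, actives on both sides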;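 further: Alexa488 bead fluorescence after subtracting the streptavidin-only scavenger bead signal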
Target sequence (Q99759 whole entry, looked up, the tested form may be a part): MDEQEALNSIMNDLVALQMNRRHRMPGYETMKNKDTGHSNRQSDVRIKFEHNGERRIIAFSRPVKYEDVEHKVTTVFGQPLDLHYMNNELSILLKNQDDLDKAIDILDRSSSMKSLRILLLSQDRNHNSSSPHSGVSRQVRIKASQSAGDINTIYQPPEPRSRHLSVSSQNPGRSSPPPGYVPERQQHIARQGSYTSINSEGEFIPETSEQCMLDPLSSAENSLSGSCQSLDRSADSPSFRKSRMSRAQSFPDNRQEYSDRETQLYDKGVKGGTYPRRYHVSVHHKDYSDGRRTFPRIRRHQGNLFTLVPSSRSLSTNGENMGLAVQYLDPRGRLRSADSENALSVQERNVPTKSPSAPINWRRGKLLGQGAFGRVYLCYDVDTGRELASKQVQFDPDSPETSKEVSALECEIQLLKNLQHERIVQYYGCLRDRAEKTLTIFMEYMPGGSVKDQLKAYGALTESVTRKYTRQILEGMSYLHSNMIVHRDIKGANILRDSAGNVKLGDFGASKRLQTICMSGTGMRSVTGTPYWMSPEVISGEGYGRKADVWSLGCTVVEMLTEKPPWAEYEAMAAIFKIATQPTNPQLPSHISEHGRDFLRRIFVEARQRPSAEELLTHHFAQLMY
MEKK2mut PB1 HTS – signal of MEK5 binding to mutant human MEKK2 PB1 domain; bead flow cytometry, Alexa488-MEK5 binding to MEKK2 mutant; percent response, % at 10 µM; 290,000 tested, 0.35% active; in the data active means percent response above about 24%, passing the limit was not always enough
MEKK2wt confirm – raises or lowers MEK5 binding to wildtype human MEKK2, retest; shares compounds with MEKK3 PB1 HTS; 5,900 tested, 2.4% active; binding response (% of control), % at 10 µM; bead flow cytometry, Alexa488-MEK5 binding to MEKK2 WT; actives lie on both sides; in the data active means binding response below about 16% or above about 210%; inactive means in between
MEKK2mut-MEK5 – signal of MEK5 binding to mutant human MEKK2, retest; 5,900 tested, 2% active; shares compounds with MEKK3 PB1 HTS; bead flow cytometry, Alexa488-MEK5 binding to MEKK2 mutant; percent response, % at 10 µM; in the data active means percent response mostly above about 71%, no sharp cut-off; inactive means mostly below about 38%;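 further: higher means compound restores mutant binding toward wildtype level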
MEKK3 confirm – confirmation of inhibitors of MEK5 binding to human MEKK3; shares compounds with MEKK3 PB1 HTS; bead flow cytometry, Alexa488-MEK5 binding to MEKK3; stronger effect = lower value; binding response (% of control), % at 10 µM; 5,900 tested, 1.8% active;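 active means binding response below 72% of control, or above a set upper limit, though filed actives all read lower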;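 further: 100% = DMSO only wells and 0% = binding blocked by excess unlabeled MEK5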
Active calls of the source: *; nt = no result given; [ ] = another dose, or the depositor's remark. Compounds with a hit are over-represented: about 2.9% of the library has one in this group of screens.

SMILES	FID counter	MEKK2 WT-MEK5	dFosB act	MEKK3 PB1 HTS	MEKK2mut PB1 HTS	MEKK2wt confirm	MEKK2mut-MEK5	MEKK3 confirm
O=C(O)c1ccc2oc(=O)c(S(=O)(=O)c3ccc(F)cc3)cc2c1	-2	99	3	98	-1	nt	nt	nt
COc1ccc(C(C(=O)NC2CCCCC2)N(C(=O)c2sc(C)nc2C)c2ccc(OC)cc2)cc1 (configuration not stated)	-7	60	-5	46*[inhibitor]	-14	100	-2	98
COc1ccc(-c2cn(Cc3ccc(C(N)=O)cc3)c(CCN)n2)cc1	nt	nt	-2	nt	nt	nt	nt	nt
CC/C(O)=C1\C(=O)CC(c2ccccc2)CC1=NC(C)C (configuration not stated)	-22	94	-3	96	-2	nt	nt	nt
S=c1sc(SCCOc2ccccc2)nn1-c1ccccc1	0	104	0	132*	1	96	-3	101
CC(C)(C)NC(=O)CCN(/N=C/c1ccccc1)C1=NS(=O)(=O)c2ccccc21	-34	102	-24	103	6	nt	nt	nt
O=C(COC(=O)Cc1ccccc1F)Nc1ccc2c(c1)OCO2	-3	98	5	103	1	nt	nt	nt
CC(=O)NCCNC(=O)c1oc2ccccc2c1CSc1ncn[nH]1	4	86	-5	75*[inhibitor]	-4	96	-6	97
O=C(Cn1ccc([N+](=O)[O-])n1)Nc1ccccn1	4	95	-4	99	4	nt	nt	nt
COc1ccc(CN2C(=O)c3ccccc3C2=O)cc1C(=O)Nc1ccccc1N1CCOCC1	-3	97	2	99	-2	nt	nt	nt
CCCCNC(=O)C1CCC(CNc2nc(=S)[nH]c3ccccc23)CC1 (configuration not stated)	-6	96	-3	101	0	nt	nt	nt
O=C(NCc1cccs1)c1ccc(CS(=O)Cc2cccc(Cl)c2)o1 (configuration not stated)	-20	94	-4	98	-3	nt	nt	nt
CCNC(=S)N(CCc1c(C)[nH]c2ccc(F)cc12)Cc1cccnc1	-14	133	-6	107	35*	121	12	103
O=C(O)c1ccc(/C=N/NC(=O)C2CC2(c2ccccc2)c2ccccc2)cc1 (configuration not stated)	-7	117	nt	153*	5	95	-7	98
COc1ccc(N(C(=O)c2snc(C(N)=O)c2N)C(C(=O)NCC2CCCO2)c2ccc(C)o2)cc1OC (configuration not stated)	-34	95	-11	99	-5	nt	nt	nt
CCOC(=O)CCCNC(=O)COC(=O)CCC(=O)c1ccc(F)cc1	-15	2.0*[inhibitor]	2	2.0*[inhibitor]	-20	96	0	100
CC(C)[C@H](NC(=O)NCc1cccs1)C(=O)O	3	2.0*[inhibitor]	9	2.0*[inhibitor]	-46	102	8	108
